Only some compounds are listed: those with a hit (about 7.4% of all), similar ones and a draw of the others.
Rab9 prom act: activators of Rab9 promoter. Huh7 Rab9 promoter-luciferase reporter, luminescence, 24 h. Potency, µM (doses to about 9.22 µM), hits mostly activators. 320,000 compounds, 2.8% hits. AID 485297; also: nearly all actives have a fitted effect of over 60% in size
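Using Huh7 cells stably transfected with Rab9 promoter–luciferase, compounds were incubated 24 h at 37 °C, 5% CO2; luciferase luminescence was read 10 min after reagent addition.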
ELG1 genotox: genotoxicity induction in ELG1-luciferase HEK293T cells; HEK293T ELG1-luciferase reporter, luminescence, 16 h; Potency, µM (series often up to 46 µM), usual class: activators; 330,000 compounds, 1.3% hits; AID 504466; also: nearly all actives have a fitted effect of over 60% in size
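Genotoxic stress is detected as increased luminescence from luciferase-tagged ELG1 in HEK293T cells, measured with ONE-Glo after a 16 hr treatment at 37 °C.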
NPC1 prom act: activators of NPC1 promoter | Huh7 NPC1 promoter luciferase reporter, 24 h | 320,000 compounds, 2.4% hits | AID 485313 | Potency, µM (highest dose often 9.22 µM), actives largely listed as activators; also: nearly all actives have a fitted effect of over 60% in size
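Cells: Huh7 expressing luciferase under the NPC1 promoter, 1500/well. Seeded 2 h, compound added, incubated 24 h at 37 °C. Luciferase reagent, 10 min ambient, then luminescence.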
SMN2 splice up: SMN2 splice variant enhancement | HEK293 SMN2-luciferase splicing reporter, luminescence, 30-36 h | Potency, µM (highest dose often 46.1 µM), usual class: activators | 210,000 compounds, 2.8% hits; also: nearly all actives have a fitted effect of over 55% in size
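HEK293 cells carry an SMN2 minigene-luciferase reporter in which exon 7 inclusion puts luciferase in frame. Cells were seeded at 2000 cells/well, attached for 10-12 hours, then exposed to compounds for 30-36 hours at 37C before ONE-Glo luminescence.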
FLuc counter: counter-screen for miR-21 project: firefly luciferase inhibitors or activators. 360,000 compounds, 6.9% hits. purified FLuc, Km substrates, luminescence inhibition. AID 588342. P08659. Potency, µM (series often up to 57.5 µM), most hits filed as inhibitors; also: nearly all actives have a fitted effect of over 55% in size
Target sequence (P08659 whole entry, looked up): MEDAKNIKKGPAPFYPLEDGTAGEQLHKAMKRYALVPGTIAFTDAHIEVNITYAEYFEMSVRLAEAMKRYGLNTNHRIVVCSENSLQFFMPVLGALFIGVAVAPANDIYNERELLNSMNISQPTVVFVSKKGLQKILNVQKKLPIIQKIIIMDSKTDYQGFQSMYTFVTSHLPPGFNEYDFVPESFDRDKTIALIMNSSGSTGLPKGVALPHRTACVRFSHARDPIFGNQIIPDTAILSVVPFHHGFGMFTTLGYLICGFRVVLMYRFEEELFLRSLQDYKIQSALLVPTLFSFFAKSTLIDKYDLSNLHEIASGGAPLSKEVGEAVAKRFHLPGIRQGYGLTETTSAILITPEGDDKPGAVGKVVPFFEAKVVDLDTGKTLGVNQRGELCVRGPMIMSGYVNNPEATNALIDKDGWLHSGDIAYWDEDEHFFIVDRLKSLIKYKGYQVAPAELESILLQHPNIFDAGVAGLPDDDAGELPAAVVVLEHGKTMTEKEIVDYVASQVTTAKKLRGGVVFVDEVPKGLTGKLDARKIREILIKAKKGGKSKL
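Purified P. pyralis luciferase (10nM final) with 10uM D-luciferin and 10uM ATP (Km levels) in 50mM Tris acetate pH 7.5, 10mM Mg acetate, 0.01% Tween-20, 0.05% BSA; qHTS 6-point titration, ~60 µM downward; luminescence read.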
Of the large screens only hits and unclear results are named; the others gave an inactive call. Calls follow the shape of the dose curve; as a rule, active = well fitted curve in the direction sought with a large enough effect; inconclusive = small, poorly fitted or top-dose-only effect, or another doubt; inactive = no such curve, though single readings can be large; an effect the other way counts as inactive or inconclusive.

COC(=O)C1CN(C(=O)COc2ccc(Cl)c(C)c2)c2ccccc2O1 (stereo unspecified)	none (no result: SMN2 splice up)
Cc1cccc(NC(=O)c2cc(-c3cc(C)c(C)cc3O)n[nH]2)c1	Rab9 prom act 0.56µM, ELG1 genotox inconclusive, NPC1 prom act 0.89µM, FLuc counter inconclusive (no result: SMN2 splice up)
COc1cc(OC)c(Nc2ncnc3onc(-c4cccc(Cl)c4)c23)cc1Cl	none (no result: Rab9 prom act, ELG1 genotox, NPC1 prom act)
S=C(Nc1ccccc1)Nc1ccccc1C#Cc1ccccc1	none (no result: Rab9 prom act, ELG1 genotox, NPC1 prom act, FLuc counter)
Cc1ccnc(N/C=C/C(=O)c2ccc(Br)cc2)c1	Rab9 prom act 1.12µM, ELG1 genotox inconclusive, NPC1 prom act 1.58µM, FLuc counter 0.953µM (no result: SMN2 splice up)
N#Cc1cc2c(nc1SCC(=O)N1CCOCC1)CCCCC2	ELG1 genotox inconclusive
CCOC(=O)c1cccc(NC(=O)c2ccc3c(c2)OCO3)c1	Rab9 prom act 0.224µM, ELG1 genotox inconclusive, NPC1 prom act 0.398µM, FLuc counter 8.49µM (no result: SMN2 splice up)
Cc1cccc(NC(=O)CCC(=O)N/N=C/c2ccco2)c1	none
Cc1cc(N)n(-c2cc(C)c3ccccc3n2)n1	Rab9 prom act inconclusive, ELG1 genotox inconclusive, SMN2 splice up 11µM, FLuc counter 2.7µM
COC(=O)c1sc(NC(=O)c2c(-c3ccccc3)noc2C)nc1C	FLuc counter inconclusive (no result: SMN2 splice up)
Cn1nnnc1SCC(=O)c1ccco1	none
O=C(Nc1nc2ccc([N+](=O)[O-])cc2s1)C1CCCO1 (stereo unspecified)	Rab9 prom act 2.2µM, ELG1 genotox inconclusive, NPC1 prom act inconclusive, SMN2 splice up inconclusive, FLuc counter 15µM
CC(C)c1ccc2nc(NC(=O)C3CC3)sc2c1	Rab9 prom act 1.6µM, ELG1 genotox inconclusive, NPC1 prom act 1.6µM, FLuc counter 7.6µM (no result: SMN2 splice up)
CCOC(=O)C1CCCN(C2CC(=O)N(c3ccc(N4C(=O)CC(N5CCCC(C(=O)OCC)C5)C4=O)cc3)C2=O)C1 (stereo unspecified)	none
COc1cccc(-c2cc(C(=O)Nc3cccnc3Cl)no2)c1	ELG1 genotox inconclusive
CC1CC1C(=O)OCC(=O)NC(=O)c1ccccc1 (stereo unspecified)	none (no result: SMN2 splice up)
NC(=O)CC(NC(=O)Cc1ccc(Cl)cc1)c1ccc(NCCN2CCOCC2)c([N+](=O)[O-])c1 (stereo unspecified)	none (no result: SMN2 splice up)
CC1(C)CC(=O)C(N=Nc2ccc3ncsc3c2)=C(O)C1	FLuc counter 19µM (no result: Rab9 prom act, ELG1 genotox, NPC1 prom act)
Cc1c(Cl)cccc1NC(=O)c1cc(-c2ccccc2O)n[nH]1	Rab9 prom act inconclusive, ELG1 genotox inconclusive, NPC1 prom act inconclusive, FLuc counter 21µM
COc1cccc(-c2cc(C(=O)Nc3ccccc3SC)no2)c1	Rab9 prom act inconclusive, ELG1 genotox inconclusive, NPC1 prom act inconclusive, FLuc counter 7.6µM
CC(=O)Nc1ccc(NC(=O)c2ccccc2N(C)S(=O)(=O)c2ccccc2)cc1	none (no result: SMN2 splice up)
O=C(Nc1ccccn1)c1ccc(NC(=O)c2ccco2)cc1	Rab9 prom act 2.2µM, ELG1 genotox inconclusive, NPC1 prom act 2.2µM, SMN2 splice up 13µM, FLuc counter 11µM
Cc1cc(O)c(/C=N/Nc2ccc(Cl)cc2)c(=O)o1	FLuc counter 2.7µM
O=C1Nc2ccccc2/C1=C/C(=O)c1cccs1	SMN2 splice up inconclusive, FLuc counter 15.1µM
O=C1CCCC/C1=C\Nc1ccc(Cl)cn1	Rab9 prom act inconclusive, ELG1 genotox inconclusive, NPC1 prom act inconclusive, SMN2 splice up inconclusive, FLuc counter 16.9µM
Cc1cccc(NC(=O)Nc2ccc(Cl)cc2)n1	Rab9 prom act inconclusive, FLuc counter inconclusive (no result: SMN2 splice up)
O=C(NNc1nc2ccc(F)cc2s1)c1cccc(F)c1	FLuc counter inconclusive
COc1ccc(N2C(=O)c3ccccc3NC2c2ccc(OC)c(Cn3nnc4ccccc43)c2)cc1 (stereo unspecified)	Rab9 prom act inconclusive, NPC1 prom act inconclusive, SMN2 splice up 14µM
COC(=O)c1ccc2nc(NC(=O)C3CCCCC3)sc2c1	Rab9 prom act 0.32µM, ELG1 genotox inconclusive, NPC1 prom act 0.89µM, FLuc counter inconclusive (no result: SMN2 splice up)
COc1cccc(-c2nc(-c3ccc(NC(=O)Cc4ccccc4OC)cc3)no2)c1	FLuc counter inconclusive
